# Screening data as filed in PubChem.
# This excerpt belongs to a sample that is enriched for hits.
# KDM5B inh – blocks human KDM5B histone demethylase activity; KDM5B demethylase, FDH-coupled NADH fluorescence (FDH is formaldehyde dehydrogenase); Potency, µM (top dose mostly 57.7 µM), most hits filed as inhibitors; 220,000 tested, 2.6% active; active means well fitted inhibition curve with a large enough effect; further: 0% is about no effect; nearly all actives have a fitted effect of over 70% in size
#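 Here, H3K4me3 peptide (12.5 µM in substrate mix) is demethylated by KDM5BΔAP, 200 nM final, after 10 min compound exposure. Formaldehyde product is coupled through FDH (0.25 U/mL in mix) to NADH fluorescence; 30-min ΔRFU feeds dose-response curves.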
# The depositor's hits bear a star; i = inactive. Potency means the concentration at half of the fitted maximal effect.
SMILES,KDM5B inh
O=C(c1ccc(F)cc1)N1CCC(n2cc(-c3nc(-c4ccccc4)no3)nn2)CC1,i
O=C(c1ccccc1F)N1CCCN(c2cc(-c3ccc(Cl)cc3)[nH]n2)CC1,i
O=S(=O)(c1cccnc1)N1CCCC2(C1)Nc1cccnc1NC2=NCc1ccccc1 (configuration not stated),28µM*
Cc1ccc(-c2nccn3cc(C(=O)NCCc4ccccn4)nc23)cc1,i
COCCn1c(-n2nc(C)cc2C)nc2c1c(=O)n(Cc1cc(C)ccc1C)c(=O)n2C,i
Cn1ncc2c(C(=O)NC3CC3)cc(-c3ccc(F)cc3)nc21,112µM*
Cc1cc(C)cc(C(=O)NCCc2cccnc2)c1,i
CCc1nc(C)c(C(=O)Nc2nn(C)c3cccc(N4CCOC4=O)c23)o1,i
Cc1nc([C@@H]2CN(C(=O)CN3CCCCCC3)C[C@H]2C(N)=O)n[nH]1,i
O=[N+]([O-])c1cccc2ccc(/C=C/c3ccccc3)nc12,i
CO[C@H]1C(=O)N(C2CCNCC2)[C@H]1c1ccncc1,i
COCC(=O)N1CCN(Cc2nc(-c3cccs3)oc2C)CC1,i
COCCCNC(=O)c1cnc2c(c1)N(C(=O)Cc1cn(C)c3ccccc13)CCC2,i
C=CCNC(=O)c1cc2cc(Cl)ccc2nc1C,i
Cc1cccc(OCC(=O)N2CCC3(CC2)CN(c2ncccn2)CC3CO)c1 (configuration not stated),20µM*
COc1ccc(CC(=O)N2CC[C@@H](CC(=O)O)[C@@H](CCN3CCC(n4c(=O)[nH]c5ccccc54)CC3)C2)cc1,i
CCc1c(C)sc(NC(=O)/C=C/c2c(F)cccc2Cl)c1C#N,i
O=C(NC(Cc1c[nH]c2ccccc12)C(=O)O)c1ccccc1F (configuration not stated),i
CC(C)c1noc(C(C)Sc2n[nH]c(-c3ccccc3F)n2)n1 (configuration not stated),i
Cc1ccc(OCC(=O)N2CCN(S(=O)(=O)c3cccs3)CC2)cc1,i
Cc1ccc(NC(=O)c2ccc(Cn3ccn4nc5c(c4c3=O)CCCC5)cc2)cc1C,25µM*
COc1ccccc1-c1cc(NCC2CCOCC2)c2onc(C)c2n1,i
Cc1ccc(-c2cc(N3CCC(CNC(=O)c4ccc[nH]c4=O)CC3)n[nH]2)cc1,i
CN(C)C(=O)c1cc(Br)cn2ccnc12,35µM*
CSc1cccc(NC(=O)Cn2c(N3CCN(c4ccccc4)CC3)nc(C)cc2=O)c1,i
SMILES,KDM5B inh
Cc1ccc(C(=O)OCC(=O)c2ccco2)s1,i
O=c1ncn(Cc2ccccc2)c2ccc(-c3ccccc3)nc12,35µM*
CN(C)c1cc2c(cc1NC(=O)c1cccs1)n(C)c(=O)c(=O)n2C,i
CCOC(=O)N1CCC(COc2ccc3c(cnn3CC[S+](C)(=O)[O-])c2)CC1,i
CCNc1nc2c(s1)C(c1cccc(F)c1)CC(=O)N2 (configuration not stated),25µM*
Cc1cc(COc2ccccc2)oc1C(=O)N1CCn2nc(C(C)O)cc2C1 (configuration not stated),i
COc1ccc(-c2c(NC(=O)c3ccco3)n(-c3ccccc3)nc(C)c2=O)cc1,i
Cc1ccc(C(=O)NCC(=O)NCCc2c[nH]c3ccccc23)cc1C,i
Cc1noc(C)c1-c1cc2c(cc(C)n2C)c(NC2CCN(C)CC2)n1,i
COc1ccccc1CNC(=O)C[C@@H]1[C@H](O)CCC2[C@](C)(CO)[C@H](OC(=O)NC(C)C)CC[C@]21C (some centres not stated),i
CC1=C[C@@H](CC#N)[C@H](C(C)C)C[C@H]1CC(=O)N1CCN(c2cnccn2)CC1,35µM*
O=C(Nc1ccc2c(c1)OCCO2)c1cccc(C(=O)Nc2ccc3c(c2)OCCO3)c1,i
CC(=O)c1ccc(C(=O)NC(C)c2ccc(OC(F)F)cc2)s1 (configuration not stated),i
NC(=O)C1Cc2ccccc2CN1 (configuration not stated),i
COCCN1C(=O)c2n[nH]c(-c3ccco3)c2C1c1ccc(OC)cc1 (configuration not stated),i
Cc1ccc(S(=O)(=O)N2CCN(C(C(=O)O)c3c[nH]c4ccccc34)CC2)cc1 (configuration not stated),i
CCOc1cc(=O)n2c(c1C(=O)NCc1ccc3c(c1)OCO3)CCCC2,i
CCCCn1c(=O)[nH]c(=O)c2c1nc(COC(=O)c1cc(C)cc(C)c1)n2CCC,i
Cc1ccccc1NC(=O)COc1ccc(-c2nnc3n2CCCC3)cc1,i
CCn1c(CSc2n[nH]c(-c3ccc(OC)cc3)n2)nc2cc(S(=O)(=O)N(C)C)ccc21,i
CC(C)(Oc1nn(CC2CC2)c2ccc(CN3CCCC3)cc12)C(=O)NC1CC1,40µM*
Cc1ccc(C)c(-c2csc(NC(=O)c3ccccc3SCc3noc(C)n3)n2)c1,i
COC(=O)C1=C(C)N(c2cccc(C)c2)C(=S)NC1c1ccc(-n2ccnc2)cc1 (configuration not stated),i
O=C(c1n[nH]c(=O)c2ccccc12)N1CCC(Cc2ccccc2)CC1,i
CCc1cccc(NC(=O)C2CCN(C(=O)c3nnn4c3COC(c3ccc(C)cc3)C4)CC2)c1 (configuration not stated),i
SMILES,KDM5B inh
CC(C)=CC(=O)N(Cc1ccco1)C1CC1,i
COc1ccc(-c2cc(-c3ccc(OC)nc3)cn3cncc23)cc1,i
COc1cccc([S+](=O)([O-])N2CCCC(c3nnc4n3C(C(=O)O)CC4)C2)c1 (configuration not stated),i
Cc1ccc(C)c(-c2cc3c(=O)n(CCNC(=O)c4cccc(N(C)C)c4)ccn3n2)c1,32µM*
Cc1ccc(-c2ccc3nnc(CNC(=O)CCC4CCCC4)n3n2)cc1,28µM*
COC(=O)C1=C(C)NC(=O)CC1c1cccc(F)c1 (configuration not stated),i
Cc1ccc(C(=O)/C=C/c2cc3ccccc3nc2N2CCOCC2)cc1,i
CC(=O)Nc1ccc(NC(=O)CSCc2nc3ccccc3c(=O)[nH]2)cc1,i
Cc1cc(C(=O)CSc2nnnn2C2CCCC2)c(C)n1Cc1ccco1,i
COc1ccc2cc(C3CN(C(=O)c4cccc(CO)c4)CCO3)ccc2c1 (configuration not stated),i
O=[N+]([O-])c1ccc(NS(=O)(=O)c2ccc(I)s2)c([N+](=O)[O-])c1,i
CN(Cc1ccccc1)C(=O)c1cc(-c2cccnc2)nc2ccccc12,i
CC(C)C(=O)N1CCCCCCNC(=O)[C@@H]2C[C@@H](C(=O)NCCc3c[nH]c4ccccc34)C[C@@H]21,i
Cc1ccc(-c2nc(CNC(=O)[C@@H]3CCC[C@H](N)C3)[nH]c2-c2ccccn2)cc1,28µM*
c1ccc(CN2CCNc3cc(Nc4ccc(N5CCOCC5)cc4)ncc3C2)cc1,i
CC(=O)N1CCC(Nc2cc(-c3ccc(Cl)cc3)nc3c(C)noc23)CC1,i
CC(=O)c1nnn(-c2nc(N(C)C)nc(N(C)C)n2)c1C,i
